Here are results for 21 molecules from PubChem BioAssay.

Records with an inconclusive call do not appear. Active and inactive are the calls of the source. The limit is not given here; nearly all actives have AC50 up to about 30 µM.

A short description of the assay: SU-DIPG-VI glioma cell viability, MIPE4.0 library, CellTiter-Glo luminescence, qHTS (AID 1347066).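 Also: cells exposed to compound for 48 hours before readout.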 To be noted: CellTiter-Glo ATP luminescence. On the technique in general: Cellular ATP, detected with luciferase, serves as a proxy for viable cell number.
On to `CC12CC3CC(C)(C1)CC(N)(C3)C2`, for which the result was inactive. For the molecule `CC(=O)OCC(CCn1cnc2cnc(N)nc21)COC(C)=O`, the call was inactive. A word on the AC50: it is the midpoint of the concentration-response curve, whichever way the signal moves. `Oc1c(Cl)cc(Cl)c2cccnc12`: the AC50 is 18.7 µM (active).

As for `OC(Cn1cncn1)(Cn1cncn1)c1ccc(F)cc1F`, the outcome was inactive. Still for that read-out and setting: next, `NCCc1ccc(O)c(O)c1`: “inactive”.

On to `COc1c(N2CCNC(C)C2)c(F)cc2c(=O)c(C(=O)O)cn(C3CC3)c12` (stereo unspecified), for which the call was inactive.

Take `CC1COc2c(N3CCN(C)CC3)c(F)cc3c(=O)c(C(=O)O)cn1c23` (stereo unspecified): the call was inactive. On the same count and under the same terms, the entry for `O=C(C1CCCCC1)N1CC(=O)N2CCc3ccccc3C2C1` (stereo unspecified) is “inactive”; for `CCc1cc(C(N)=S)ccn1` it is “inactive”; for `CCCCNc1cc(C(=O)O)cc(S(N)(=O)=O)c1Oc1ccccc1` it is “inactive”. On the same count and under the same terms, next, `O=c1[nH]cnc2[nH]ncc12`: “inactive”.

In the case of `O=C1c2c(O)ccc(O)c2C(=O)c2c(NCCNCCO)ccc(NCCNCCO)c21`, the AC50 is 23.5 µM (active). For the molecule `O=C(O)c1cc(=O)c2c(OCC(O)COc3cccc4oc(C(=O)O)cc(=O)c34)cccc2o1`, the outcome was inactive. For the molecule `CC(C)C(=O)Nc1ccc([N+](=O)[O-])c(C(F)(F)F)c1`, the call was inactive. With `CC(COc1ccccc1)N(CCCl)Cc1ccccc1` (stereo unspecified), the call was inactive. Turning to `CCCc1nc2c(C)cc(-c3nc4ccccc4n3C)cc2n1Cc1ccc(-c2ccccc2C(=O)O)cc1`, the molecule was classed as inactive.

Turning to `CC(=O)CC(c1ccccc1)c1c(O)c2ccccc2oc1=O` (stereo unspecified), the call was inactive. Turning to `NS(=O)(=O)c1cc2c(cc1Cl)NCNS2(=O)=O`, the molecule was classed as inactive. Regarding `CS(=O)(=O)OCCCCOS(C)(=O)=O`, the molecule was classed as inactive. Take `NNCCc1ccccc1`: the molecule was classed as inactive. Same read-out and setting: the entry for `CC(C)Cc1ccc(C(C)C(=O)O)cc1` (stereo unspecified) is “inactive”.
